miR122 inh – activators of miR-122 sensor in Huh7 cells; activation, % at 12.5 µM; Huh7 psiCHECK-miR122 Renilla luciferase sensor, 48 h; AID 623901; 0.14% of 340,000 active;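 active = mean activation of 30% or more, with every replicate also reaching 30%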;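 also: 0% = median of neutral control wells and 100% = median of positive control wells; higher luciferase signal means stronger suppression of miR-122 activity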
Numbers without * were called inactive. Shown is part of a subset that was picked to be rich in hits.

SMILES	miR122 inh
C[C@H]1CN([C@@H](C)CO)C(=O)c2cc(-c3ccc(F)cc3)cnc2O[C@@H]1CN(C)Cc1ccccn1	-1
COCC(=O)Nc1ccc2c(c1)OC[C@@H](C)NC[C@H](C)[C@H](OC)CN(C)C2=O	-1
C[C@H](CO)N1C[C@H](C)[C@@H](CN(C)S(C)(=O)=O)Oc2ncc(-c3cccc(F)c3)cc2C1=O	-59
O=C(COc1cccc2ccccc12)Nc1nc2ccccc2[nH]1	32*
Cc1cc(C)nc(NS(=O)(=O)c2ccc(NC(=S)NC(=O)C3CCCC3)cc2)n1	62*
C[C@H]1CN([C@@H](C)CO)C(=O)c2cc(-c3cccc(F)c3)cnc2O[C@@H]1CN(C)CC1CCCC1	2
COc1cccc(NC(=O)N(C)C[C@@H]2Oc3ncc(C#Cc4ccncc4)cc3C(=O)N([C@@H](C)CO)C[C@H]2C)c1	33*
COCC(=O)Nc1ccc2c(c1)C(=O)N(C)C[C@H](OC)[C@H](C)CN(C(=O)COC)[C@@H](C)CO2	-2
C[C@@H]1CN([C@@H](C)CO)S(=O)(=O)c2ccc(-c3ccc(C#N)cc3)cc2O[C@H]1CN(C)C(=O)C1CC1	-37
C[C@@H]1CN([C@H](C)CO)C(=O)Cc2cc(NC(=O)Nc3ccc(C(F)(F)F)cc3)ccc2O[C@@H]1CN(C)C(=O)Nc1cccc2ccccc12	-112
Cc1ccc(S(=O)(=O)N(C)C[C@@H]2Oc3ccc(NC(=O)Nc4ccc5c(c4)OCO5)cc3CC(=O)N([C@@H](C)CO)C[C@@H]2C)cc1	-113
CN1C(=O)c2cc(NC(=O)c3ccc(C(F)(F)F)cc3)ccc2OC[C@@H]2O[C@@H](CC(=O)NC3Cc4ccccc4C3)CC[C@@H]21	55*
COCC(=O)N(C)C[C@@H]1Oc2cc(Br)ccc2S(=O)(=O)N([C@@H](C)CO)C[C@H]1C	5
C[C@@H]1CN([C@@H](C)CO)C(=O)c2cc(C3=CCCCC3)cnc2O[C@@H]1CN(C)Cc1ccccc1C(=O)O	4
COCC(=O)Nc1ccc2c(c1)C(=O)N(C)C[C@H](OC)[C@H](C)CN(C(=O)COC)[C@H](C)CO2	-2
C[C@@H]1CN([C@@H](C)CO)C(=O)c2cc(C#Cc3ccccn3)cnc2O[C@@H]1CN(C)CC1CCOCC1	2
COc1cccc(NC(=O)N(C)C[C@H]2Oc3ncc(C#Cc4ccccc4)cc3C(=O)N([C@H](C)CO)C[C@@H]2C)c1	5
CNC[C@H]1Oc2cc(C#Cc3cccc(F)c3)ccc2S(=O)(=O)N([C@@H](C)CO)C[C@H]1C	-5
CCCN(C)C[C@H]1Oc2cc(Br)ccc2S(=O)(=O)N([C@H](C)CO)C[C@H]1C	-1
C[C@@H]1CN([C@H](C)CO)S(=O)(=O)c2ccc(C#C[C@@H](C)O)cc2O[C@@H]1CN(C)CC1CCOCC1	1
CO[C@H]1CN(C)C(=O)c2cc(NC(=O)Nc3ccccc3)ccc2OC[C@H](C)NC[C@H]1C	-4
C[C@H]1CN([C@@H](C)CO)C(=O)c2cc(-c3cccnc3)cnc2O[C@H]1CN(C)S(C)(=O)=O	0
CCC(=O)N(C)C[C@@H]1Oc2ncc(C#Cc3ccc(OC)cc3)cc2C(=O)N([C@@H](C)CO)C[C@H]1C	-2
C[C@@H]1CN([C@H](C)CO)C(=O)c2cc(C#Cc3cccc(F)c3)cnc2O[C@@H]1CN(C)C(=O)C1CC1	7
CCCNC(=O)N(C)C[C@H]1Oc2cc(C#Cc3ccccn3)ccc2S(=O)(=O)N([C@H](C)CO)C[C@@H]1C	-10
SMILES	miR122 inh
C[C@H]1CN([C@@H](C)CO)S(=O)(=O)c2ccc(-c3ccncc3)cc2O[C@@H]1CN(C)C(=O)C1CC1	-9
C[C@@H]1CN([C@H](C)CO)S(=O)(=O)c2ccc(C#C[C@@H](C)O)cc2O[C@H]1CN(C)Cc1cccnc1	2
CC(C)CC#Cc1ccc2c(c1)O[C@@H](CN(C)C(=O)C1CCOCC1)[C@@H](C)CN([C@@H](C)CO)S2(=O)=O	-29
CCC(=O)N(C)C[C@H]1Oc2cc(C#Cc3ccccc3)ccc2S(=O)(=O)N([C@@H](C)CO)C[C@H]1C	48*
CCC(=O)Nc1ccc(S(=O)(=O)NCCc2ccccc2)cc1	-111
C[C@@H]1CN([C@@H](C)CO)C(=O)c2cc(-c3cncnc3)cnc2O[C@@H]1CN(C)Cc1ccc(F)cc1	1
C[C@@H]1CN([C@H](C)CO)S(=O)(=O)c2ccc(-c3ccccc3)cc2O[C@H]1CN(C)C(=O)C1CCCCC1	-95
C[C@@H]1CN([C@H](C)CO)C(=O)c2cc(C3=CCCCC3)cnc2O[C@@H]1CN(C)C(=O)c1ccc(F)cc1	-3
COc1ccccc1-c1ccc2c(c1)O[C@@H](CN(C)S(=O)(=O)c1ccc(F)cc1)[C@@H](C)CN([C@@H](C)CO)S2(=O)=O	36*
